# An excerpt weighted towards active compounds, which were near 11% of everything screened.
# PNC inhibitor – inhibitors of perinucleolar compartment assembly; activity change (PNC), negative = inhibition, % at 10 µM; PC3M PTB-GFP, PNC prevalence imaging, 16 h; hits give low values; 140,000 compounds, 3.1% hits;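 active = readout at or below -70, meaning at least 70% loss of cells showing the perinucleolar compartment, a nuclear body marking cancer cells; inconclusive = readout between -30 and a set limit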
#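 Read-out is percentage of cells bearing a perinucleolar compartment, from automated 20x imaging of fixed, Hoechst-stained PC3M PTB-GFP cells. Cells were seeded 4 h, then exposed 16 h to compound (23 nl of library stock) in duplicate plates.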
# HPGD inh – blocks human HPGD enzyme activity; P15428; purified HPGD, NADH fluorescence kinetic, PGE2 substrate; Potency, µM, most hits filed as inhibitors; 150,000 compounds, 4.3% hits
# Target sequence (P15428 whole entry, looked up): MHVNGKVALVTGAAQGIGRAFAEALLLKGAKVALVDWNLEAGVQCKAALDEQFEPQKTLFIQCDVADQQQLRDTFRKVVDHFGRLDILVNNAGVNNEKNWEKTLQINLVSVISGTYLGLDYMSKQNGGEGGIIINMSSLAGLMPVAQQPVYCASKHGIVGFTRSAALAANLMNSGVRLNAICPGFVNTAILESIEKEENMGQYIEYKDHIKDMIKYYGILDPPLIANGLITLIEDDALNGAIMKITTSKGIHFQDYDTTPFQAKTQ
#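 NADH formation kinetics: reaction with 30 uM PGE2 and 1 mM NAD+ (final), 20 nM enzyme, Tris-HCl pH 8 with Tween 20, after 15 min compound preincubation at room temperature. Fluorescence change, last versus first of five reads.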
# ALDH1A1 inh – blocks purified human ALDH1A1 activity; P00352; AID 1030; 220,000 compounds, 7.3% hits; Purified ALDH1A1, NADH fluorescence, propionaldehyde substrate; Potency, µM (top dose mostly 75.3 µM), actives largely listed as inhibitors
# Hits are given with their value; n = inactive; u = inconclusive; x = not tested or not shown; [ ] = remark or other dose. Unless noted, calls follow the shape of the dose curve; as a rule, active = well fitted inhibition curve with a large enough effect (not every such curve was filed as active); inconclusive = small, poorly fitted or top-dose-only effect, or another doubt; inactive = no such curve, though single readings can be large or run the other way.
SMILES,PNC inhibitor,HPGD inh,ALDH1A1 inh
COc1ccc(C2C(C#N)=C(/N=C/N3CCN(C)CC3)OC3=C2C(=O)CC(C)(C)C3)cc1OC (centres undefined),n,n,n
Cc1cc(C)n2nc(SCC(=O)N(C)Cc3ccccc3)nc2n1,u,n,n
CCOc1ccc(-n2c(SC(C)C)nc3c(c2=O)SCC3)cc1,n,n,u
CCn1c(C)cc(/C=C2/NC(=O)N(c3ccccc3)C2=O)c1C,x,x,13µM
CS(=O)(=O)N1CCC2(CCCN(c3cccc(-c4ccccc4)c3)C2)CC1,x,n,n
O=C(Cn1nc(-c2cccc(Cl)c2)ccc1=O)Nc1ccc(C(=O)NC2CC2)cc1,x,x,n
CCN(Cc1ccncc1)Cc1c(O)ccc2ccccc12,x,x,10µM
C[C@@H]1CC[C@@]2(OC1)OC1CC3C4CC=C5CC(O)CCC5(C)C4CCC3(C)C1[C@@H]2C (some centres undefined),x,n,n
NS(=O)(=O)c1ccc(NC(=O)COC(=O)c2cnc(Cl)c(Cl)c2)cc1,x,x,20µM
COc1ccc(N=c2scc(-c3ccc(S(=O)(=O)N4CCOCC4)cc3)n2CCCO)cc1,-100,n,u
Cn1c(C(=O)NCc2cccs2)cc2oc3ccccc3c21,n,u,n
CCOC(=O)C1=C(C)NC(=NC)SC1c1ccccc1 (centres undefined),x,x,n
COc1ccc2c(c1OC)OCC(c1ccc(OC)c(OC)c1OC)C2 (centres undefined),x,n,n
COc1ccc(Cl)cc1NC(=O)NCc1ccco1,x,x,n
CC1CCCCN1S(=O)(=O)c1cnc(Cl)c(Br)c1 (centres undefined),u,n,2.51µM
O=S(=O)(NCc1csc(-c2ccccc2)n1)c1ccc(Cl)s1,n,18µM,n
Cc1nc2cnc(Oc3cccc(Cl)c3)nc2n(C[C@H]2CCCO2)c1=O,x,n,u
CC1CCCC(NS(=O)(=O)c2ccc3c(c2)OCCO3)C1C (centres undefined),n,n,14.1µM
CC(C)(CNc1ccc([N+](=O)[O-])cc1C#N)N1CCOCC1,x,x,2.24µM
Cc1nn(-c2cc(N(S(C)(=O)=O)S(C)(=O)=O)c(Cl)cc2Cl)c(=O)n1C,n,n,n
O=C(CSc1nnc2n(C3CCCC3)c(=O)c3ccccc3n12)N1CCCCCC1,n,n,u
COC(=O)c1ccccc1C[C@]1(C(=O)OC)C=C[C@H](C)[C@@H](c2ccccc2)N1C(=O)C(F)(F)F,x,n,n
COc1cc(/C=N/O)cc(Br)c1OCC(=O)NCc1ccccc1,u,14.1µM,u
O=C(CC1SC(=O)N(c2ccccc2)C1=O)Nc1ccccc1 (centres undefined),u,u,8.91µM
Cc1cc(C)c(NC(=O)c2ccc(CNS(=O)(=O)c3cc(C(F)(F)F)ccc3Cl)cc2)c(C)c1,u,n,u
SMILES,PNC inhibitor,HPGD inh,ALDH1A1 inh
COc1ccc(CCNC(=O)COC(=O)c2cnc(C)cn2)cc1OC,n,n,13µM
CC1(C)CC(=O)C(C=Nc2ccc(O)cc2)=C(O)C1,n,n,u
CN(C)c1ccc(C(=O)NC2(N3CCC3=O)CCCC2)cc1,x,x,n
COc1ccc(NC(=O)CCN2C(=O)c3ccc([N+](=O)[O-])cc3C2=O)c(OC)c1,n,n,20µM
CC#CCN1c2ccccc2[C@]23C[C@@H](C(=O)OC)N(S(=O)(=O)c4c(C)noc4C)C2=NC(C(=O)OC)=C(C(=O)OC)[C@H]13,x,n,n[13.5 µM]
O=C(CCNc1ccc(Cl)cc1)c1cccs1,u,n,3.2µM
Cc1ccc(S(=O)(=O)N2CCCN(S(=O)(=O)C3CCS(=O)(=O)C3)CC2)cc1 (centres undefined),n,n,n
COc1ccc(CC(=O)NC(C)c2nnc(SCC(=O)Nc3cc(C)ccc3OC)n2C)cc1 (centres undefined),x,x,n
Cc1cc(C)c(C#N)c(SCCS(=O)(=O)Cc2ccc(Cl)cc2)n1,u,n,5.01µM
C=CCc1c(C)nc(SCC(=C)C)[nH]c1=O,n,u,n
CCOc1cc(S(=O)(=O)NCC2OCCc3ccccc32)c(OCC)cc1-n1cnnn1 (centres undefined),n,u,u
Cc1ccc(S(=O)(=O)CC(=O)Nc2ccc(S(=O)(=O)Nc3ccccn3)cc2)cc1,x,x,n
Clc1ccccc1-c1nc(N/N=C/c2cccnc2)c2ccccc2n1,u,14µM,u
CSc1nnc2c3cc(F)ccc3n(Cc3ccccc3)c2n1,n,n,u
COC(=O)c1ccc(C2NC(=O)c3c(sc(C)c3C)N2)cc1 (centres undefined),x,x,23.8µM
COc1ccccc1NS(=O)(=O)c1cc(NC(=O)c2cc[n+]([O-])cc2)ccc1N1CCCC1,x,x,7.9µM
COc1ccc(OC)c(C2C(C(C)=O)=C(O)C(=O)N2Cc2cccnc2)c1 (centres undefined),n,n,28.2µM
CN(C)S(=O)(=O)c1cc(NC(=O)CN2CCc3ccccc32)ccc1Cl,x,x,1.6µM
Cc1csc(NC(=O)C2CC(=O)N(Cc3ccco3)C2)n1 (centres undefined),x,x,n
Cn1c(=O)c(C(=O)NCC2CCCO2)c(O)c2ccccc21 (centres undefined),x,x,n
O=C(N/C=C\n1cnc2cc(C(F)(F)F)ccc21)c1ccc([N+](=O)[O-])cc1,x,x,n
Cc1ccc(OC(C)C(=O)N=Nc2c(O)[nH]c3ccc([N+](=O)[O-])cc23)cc1 (centres undefined),x,x,n
CCn1ncc(C(=O)Nc2cc(C)on2)c1C,n,n,n
CCCS(=O)(=O)N1CCN(S(=O)(=O)c2ccccc2[N+](=O)[O-])CC1,x,x,n
CC(=O)Nc1ccccc1C(=O)C(=O)Nc1ccc(C(=O)N2CCOCC2)cc1,x,x,n
SMILES,PNC inhibitor,HPGD inh,ALDH1A1 inh
CN(C)CCOc1nc(-c2ccccc2)nc2c1oc1ccccc12,u,n,n
Fc1ccc(-c2nc(-c3cnccn3)no2)c(Cl)c1,x,x,n
Cc1cccc(NC(=O)c2cn(-c3ccccc3)nc2-c2ccccc2)c1,n,n,u
Cc1cc(C(=O)Cn2nnc3ccccc3c2=O)c(C)n1-c1ccccc1F,-87,u,u
COC(=O)C1=C(C)NC(C)=C(C(=O)OCCN(C)Cc2ccccc2)[C@H]1c1cccc([N+](=O)[O-])c1,x,n,n
COCc1cc(C)n(CC(=O)N/N=C/c2ccc(-c3ccc(Cl)c(C(=O)O)c3)o2)c(=O)c1C#N,n,u,u
Cn1ccnc1SCC(=O)Nc1cc(C(F)(F)F)ccc1N1CCOCC1,n,n,u
Cc1ccc(-c2nn(-c3ccccc3)c3[nH]c(=O)c(CNCc4ccccc4)cc23)cc1,n,n,u
O=Nc1ccc(NOC(=O)c2ccccc2Br)cc1,n,28.2µM,12.6µM
N#CC1(c2ccccc2)CCCN1C(=O)c1ccc(Br)o1 (centres undefined),n,n,u
COc1ccc(NC(=O)/C=C/c2ccco2)cn1,x,x,7.08µM
O=C(Cn1c(=O)n(Cc2ccco2)c(=O)c2ccccc21)Nc1cccc(Cl)c1,n,n,n
COc1ccccc1CNC(=O)c1c(-c2ccccc2)nn(-c2ccccc2)c1C,n,n,4µM
CCOC(=O)C1CCN(C(=O)Nc2ccccc2Cl)CC1,n,x,n
O=C(CC(=O)Nc1ccccn1)Nc1ccccn1,n,n,n

# Screens: PubChem, National Center for Advancing Translational Sciences (NCATS)
